This experiment addresses Pantothenate synthetase (Mycobacterium tuberculosis (strain ATCC 25618 / H37Rv)) (UniProt P9WIL5). Briefly: Recombinant Mtb pantothenate synthetase (PanC) inhibitors, coupled enzyme, confirmatory (AID 375).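 Further: 0% = full reaction with vehicle and 100% = no enzyme background.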 The settings on record: coupled enzyme assay; at 10 µM, active compounds read high.

Results on 20 molecules are retold here after PubChem BioAssay.

A number with no mark means an inactive call. How the calls were made is not given here.

Chain of Pantothenate synthetase (Mycobacterium tuberculosis (strain ATCC 25618 / H37Rv)) (P9WIL5 whole entry, looked up): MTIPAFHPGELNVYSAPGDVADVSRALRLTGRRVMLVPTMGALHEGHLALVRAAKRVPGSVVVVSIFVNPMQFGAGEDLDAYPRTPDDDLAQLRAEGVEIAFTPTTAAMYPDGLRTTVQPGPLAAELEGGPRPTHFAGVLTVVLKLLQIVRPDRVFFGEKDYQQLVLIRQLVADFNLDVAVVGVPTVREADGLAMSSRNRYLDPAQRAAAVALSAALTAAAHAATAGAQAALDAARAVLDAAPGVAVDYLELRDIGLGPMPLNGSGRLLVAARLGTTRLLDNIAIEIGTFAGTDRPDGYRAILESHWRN

For `CCOC(=O)C1=C(C)N(C)C(=O)NC1c1ccccc1OC` (stereo not given), the inhibition was 0%.
The figure for `CCCCCCCCCCCCCCCC(O)C(N)CO` (stereo not given) is 0%; for `O=C(COC(=O)c1cc(-c2ccco2)nc2ccccc12)NCc1ccc2c(c1)OCO2` it is 0%.
The figure for `COc1cc(C2N3CC4(C)CN2CC(C)(C3)C4)ccc1O` (stereo not given) is 0%.
For `CCOCCn1cnc2sc(C(=O)NCC(=O)OCC)c(C)c2c1=O`, the inhibition is 10%.
With `Cc1nn(C)cc1NC(=O)CCSc1nc(-c2ccco2)cc(C(F)(F)F)n1`, the inhibition is 0%.
Turning to `CCOC(=O)c1nnc2ccnn2c1N`, the inhibition is 0%.
The figure for `CNCCCC12CCC(c3ccccc31)c1ccccc12` is 0%.
The same measure for `COc1cccc(C(c2nnnn2CCc2ccccc2)N2CCN(c3ccccc3)CC2)c1OC` (stereo not given): 0%.
As for `CCN1CCN(Cc2ccccc2NC(=O)Nc2ccc(C)cc2)CC1`, the inhibition is 3%.
The same measure for `CCN1CCCC1CN=Cc1c(O)n(-c2ccccc2)c(=O)c2ccccc12` (stereo not given): 0%; for `N#CC1(c2ccccc2)CCC(=NO)CC1` (stereo not given): 0%; for `Cn1c(=O)c2c(ncn2CC(O)CNc2ccc(Cl)cc2)n(C)c1=O` (stereo not given): 0%.
The same measure for `Cc1ccc2c(c1)C(N1CCCC1=O)CC(c1ccco1)N2` (stereo not given): 0%; for `CCCNC(=O)c1cc(-c2ccco2)on1`: 2%; for `Cc1nnc(SCCn2c(N3CCC(Cc4ccccc4)CC3)nc3c2c(=O)[nH]c(=O)n3C)s1`: 2%.
The same measure for `CC(C)Cc1ccc(C(C)C(=O)O)cc1` (stereo not given): 0%.
Regarding `CCCc1cc(C(=O)Nc2sc(C)c(C)c2C(=O)OCC)no1`, the inhibition is 3%.
The same measure for `Cc1nc(NC(=O)C23CCC(C)(C(=O)O2)C3(C)C)sc1C` (stereo not given): 0%.
The figure for `CCCCc1nc(NCCN2CCOCC2)c(C#N)c2c1COC(C)(C)C2` is 0%.
